{
  "source": "the OligoGym collection",
  "data": [
    {"target": "GNAQ", "test": "pooled miR-30 sensor sort-seq; sequence = guide strand", "conditions": "shRNA", "values": [
      {"sequence": "TCTAAGCACATCTTGTTGCGTA", "sensor-assay potency score (higher = more potent)": 0.35},
      {"sequence": "TACTCTTGCCACTCTCTCCTGT", "sensor-assay potency score (higher = more potent)": 0.305},
      {"sequence": "TCGAACTCTAAGCACATCTTGT", "sensor-assay potency score (higher = more potent)": -0.759},
      {"sequence": "TTGATAAACGTACTCTTGCCAC", "sensor-assay potency score (higher = more potent)": -0.533},
      {"sequence": "ATAATTGATATTCTCGTCGTCT", "sensor-assay potency score (higher = more potent)": 0.0326},
      {"sequence": "TATCTTCATCAGAGTATCCTGA", "sensor-assay potency score (higher = more potent)": -0.164},
      {"sequence": "TCGTCTATCATAGCATTCCTGG", "sensor-assay potency score (higher = more potent)": -1.02}
    ]},
    {"target": "GNAT1", "test": "pooled miR-30 sensor sort-seq; sequence = guide strand", "conditions": "shRNA", "values": [
      {"sequence": "TTGACGTTCTGCGTGTCGGTGG", "sensor-assay potency score (higher = more potent)": 0.245},
      {"sequence": "TAGTCCGGGAAACAGATGCTGA", "sensor-assay potency score (higher = more potent)": -1.24},
      {"sequence": "TTCGTCGTCCTCCACTAGCACC", "sensor-assay potency score (higher = more potent)": -1.74},
      {"sequence": "TCCTTGATGATGATGTCGGTGA", "sensor-assay potency score (higher = more potent)": -1.08},
      {"sequence": "TTGGGTCCATCGTAGTCCGGGA", "sensor-assay potency score (higher = more potent)": -0.616},
      {"sequence": "TAGCGGTGGTTGCAGATGCTGT", "sensor-assay potency score (higher = more potent)": -1.65},
      {"sequence": "TAGATCTCCTTCACGTCGCGCC", "sensor-assay potency score (higher = more potent)": -0.148},
      {"sequence": "TAATCTTCATCTGCTTGACGAT", "sensor-assay potency score (higher = more potent)": -0.376},
      {"sequence": "TTCTTTTCCAGCTCCCTGGAGT", "sensor-assay potency score (higher = more potent)": -0.257},
      {"sequence": "TTGAGTGTGGTCATGGCGCGTA", "sensor-assay potency score (higher = more potent)": -0.473},
      {"sequence": "TGCACCTTGATGTAGTTGCCGG", "sensor-assay potency score (higher = more potent)": -1.2},
      {"sequence": "TTTGACGTTCTGCGTGTCGGTG", "sensor-assay potency score (higher = more potent)": -0.514}
    ]},
    {"target": "GNLY", "test": "pooled miR-30 sensor sort-seq; sequence = guide strand", "conditions": "shRNA", "values": [
      {"sequence": "TTTCTCCTCATCACGCAGGTGG", "sensor-assay potency score (higher = more potent)": -0.588},
      {"sequence": "ATTGGAAACACTTCTCTGGGTG", "sensor-assay potency score (higher = more potent)": 0.184},
      {"sequence": "TTTTGGACTATCGTCAGACAGG", "sensor-assay potency score (higher = more potent)": -1.31},
      {"sequence": "TTTTGGTCAACAGGTCACCCTG", "sensor-assay potency score (higher = more potent)": -1.53},
      {"sequence": "TTGGTCAACAGGTCACCCTGGG", "sensor-assay potency score (higher = more potent)": -0.135},
      {"sequence": "TTCAGTTTTTGGACTATCGTCA", "sensor-assay potency score (higher = more potent)": 0.462},
      {"sequence": "TTGGACTATCGTCAGACAGGTC", "sensor-assay potency score (higher = more potent)": -0.895},
      {"sequence": "TATACACAACCTGAGGTCCTCA", "sensor-assay potency score (higher = more potent)": -0.844},
      {"sequence": "TTGCCAGGTCGTAGTACTCAGG", "sensor-assay potency score (higher = more potent)": -1.35},
      {"sequence": "TTGGAAACACTTCTCTGGGTGG", "sensor-assay potency score (higher = more potent)": -0.134},
      {"sequence": "TTTGGTCAACAGGTCACCCTGG", "sensor-assay potency score (higher = more potent)": 0.282},
      {"sequence": "ACTATCGTCAGACAGGTCCTGT", "sensor-assay potency score (higher = more potent)": -0.334}
    ]},
    {"target": "GOLGA1", "test": "pooled miR-30 sensor sort-seq; sequence = guide strand", "conditions": "shRNA", "values": [
      {"sequence": "TATAGTAGTGAAGAACTTCAGC", "sensor-assay potency score (higher = more potent)": -0.313},
      {"sequence": "TTATCTTCTGCAAGTTTCGGAC", "sensor-assay potency score (higher = more potent)": -0.221},
      {"sequence": "TTAAGTCTGATGACATCTGATT", "sensor-assay potency score (higher = more potent)": -1.11},
      {"sequence": "TTGAGTTTCAGCAGTGACCTTT", "sensor-assay potency score (higher = more potent)": 0.403},
      {"sequence": "TTTATCTTCTGCAAGTTTCGGA", "sensor-assay potency score (higher = more potent)": 0.43},
      {"sequence": "TTCTAATGCAATTTCAAGCTTC", "sensor-assay potency score (higher = more potent)": 0.23},
      {"sequence": "TATCACATGATCTCTCTGCTCT", "sensor-assay potency score (higher = more potent)": 0.568},
      {"sequence": "TTCGAAGAGCTCATTATCGGGT", "sensor-assay potency score (higher = more potent)": 0.0609},
      {"sequence": "TGATCTTACTTTCTGCACCTGT", "sensor-assay potency score (higher = more potent)": -0.0709}
    ]}
  ]
}
